From PubChem
PLK1 PBD block: inhibitors of human PLK1 polo-box domain binding. P53350. Plk1 PBD binding of FITC phosphopeptide, fluorescence polarization. Potency, µM, for the others: max response, negative = inhibition, hits mostly inhibitors. 360,000 tested, 2.8% active. AID 720504; also: series mostly up to about 57 µM; % is scaled to controls: 0 for no effect and ±100 for the full control effect; nearly all actives have a fitted effect of over 65% in size
Target sequence (P53350 whole entry, looked up, the tested form may be a part): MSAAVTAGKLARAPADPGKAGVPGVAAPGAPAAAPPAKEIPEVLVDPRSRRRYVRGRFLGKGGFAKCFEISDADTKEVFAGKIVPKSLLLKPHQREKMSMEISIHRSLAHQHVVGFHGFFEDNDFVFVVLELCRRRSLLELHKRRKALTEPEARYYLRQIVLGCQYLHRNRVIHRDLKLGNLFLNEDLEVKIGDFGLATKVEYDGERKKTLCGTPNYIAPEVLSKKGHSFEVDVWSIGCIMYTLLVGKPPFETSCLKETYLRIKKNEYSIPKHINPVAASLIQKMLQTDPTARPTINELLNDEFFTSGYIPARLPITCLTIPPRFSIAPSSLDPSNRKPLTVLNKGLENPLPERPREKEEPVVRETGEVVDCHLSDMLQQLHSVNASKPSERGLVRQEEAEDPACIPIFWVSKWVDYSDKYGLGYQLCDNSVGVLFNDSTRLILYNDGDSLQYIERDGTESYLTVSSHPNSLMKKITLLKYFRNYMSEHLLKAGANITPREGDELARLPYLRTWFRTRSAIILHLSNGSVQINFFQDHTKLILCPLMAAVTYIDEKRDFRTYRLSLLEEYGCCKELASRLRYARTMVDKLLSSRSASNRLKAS
JMJD2A Tudor: inhibitors of human JMJD2A Tudor domain; O75164; AlphaScreen JMJD2A-Tudor / H3K4me3 peptide binding; Potency, µM (titrated, usually from 114 µM), for the others: top-dose activity change, negative = inhibition, usual class: inhibitors; 390,000 tested, 4.4% active; AID 504339; also: % is scaled to controls: 0 for no effect and ±100 for the full control effect; nearly all actives have a fitted effect of over 50% in size
VDR inh: blocks the human vitamin D receptor | Potency, µM, for inactives: max response, negative = inhibition, usual class: inhibitors | 400,000 tested, 0.93% active | VDR-SRC2-3 peptide fluorescence polarization, 2 h | P11473 | AID 504847; also: % is scaled to controls: 0 for no effect and ±100 for the full control effect
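Inhibition of the VDR/SRC2-3 peptide interaction is quantified by fluorescence polarization. Compounds (23 nl, pintool) incubate with the reagents for 2 hours at ambient room temperature.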
BAZ2B block: BAZ2B (human) inhibition; Q9UIF8; AlphaScreen BAZ2B-H3K14Ac peptide displacement; Potency, µM (titrated, usually from 114 µM), for the others: at the highest dose activity change, negative = inhibition, most hits filed as inhibitors; 360,000 tested, 4.4% active; AID 504333; also: % is scaled to controls: 0 for no effect and ±100 for the full control effect; nearly all actives have a fitted effect of over 60% in size
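In this displacement format the biotinylated H3(5-23) peptide acetylated at Lys14 serves as ligand at 50 nM, with BAZ2B at 50 nM in PBS pH 7.4 containing 0.01% Tween-20. Donor and acceptor beads are 10 ug/mL final.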
HP1b binding inh: inhibitors of HP1-beta chromodomain binding to methylated histone tails; AlphaScreen HP1-beta / biotin-H3K9me3 peptide binding; Potency, µM (titrated, usually from 114 µM), for inactives: at the top dose activity change, negative = inhibition, most hits filed as inhibitors; AID 540317; P83916; 390,000 tested, 0.56% active; also: nearly all actives have a fitted effect of over 70% in size
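Compound inhibition of the preformed complex between 50 nM HP1-beta and 50 nM biotinylated H3K9me3 peptide was read by AlphaScreen. Buffer was PBS pH 7.4 with 0.01% Tween-20. Incubations ran 30 min at room temperature, with 10 ug/mL donor/acceptor beads.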
G9a block: G9a (human) methyltransferase inhibition | Q96KQ7 | G9a H3K9 monomethylation, AlphaScreen, 2 h | Potency, µM (titrated, usually from 102 µM), without a hit: at the highest dose activity, negative = inhibition, usual class: inhibitors | 350,000 tested, 8.8% active | AID 504332; also: % is scaled to controls: 0 for no effect and ±100 for the full control effect; nearly all actives have a fitted effect of over 75% in size
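AlphaScreen detection with an anti-monomethyl H3K9 antibody quantified product after a 2 h room-temperature reaction containing 500 nM biotinylated H3K9 peptide, 20 µM SAM and 20 nM enzyme, which had been preincubated 15 min with compound.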
* = called active by the depositor; ? = inconclusive; / = no result given; [ ] = dose if it differs, or a comment. Hits are enriched below; roughly 11% of the tested compounds scored in any of these assays. Calls follow the shape of the dose curve; as a rule, active = well fitted curve in the direction sought with a large enough effect; inconclusive = small, poorly fitted or top-dose-only effect, or another doubt; inactive = no such curve, though single readings can be large; an effect the other way counts as inactive or inconclusive. Potency is read from the fitted curve at half-maximal effect.

SMILES	PLK1 PBD block	JMJD2A Tudor	VDR inh	BAZ2B block	HP1b binding inh	G9a block
CCN(CC)CCNC(=O)c1cn(CC)c2ccc(S(=O)(=O)N3CCc4ccccc4C3)cc2c1=O	26.7µM*	-28.8%	-17.2%	-6.4%	12.1%	-5.3%[59 µM]
COc1ccccc1N1CCN(C(=O)c2oc3ccc(F)cc3c2C)CC1	3.1%	-14.4%	2.5%	-4.2%	23.0%	-10.8%[59 µM]
Cc1ccc(C)c(N2CCN(c3nc4ccccc4n4c(C)nnc34)CC2)c1	/	9.2%	4.5%	21.2%	61.3%	22.5%[59 µM]
O=C(O)Cn1c2ccccc2c2ccccc21	-5.6%	-9.2%	-4.2%	0.6%	-11.4%	0.3%
Cc1ccc(Nc2c(-c3ccc(C)cc3)nc3ccc(C)cn23)cc1	/	-20.9%	?	1.4%	46.5%	-0.1%[59 µM]
Cc1ccc2c(c1)-c1c(cnn1CC(=O)NC(C)CCc1ccco1)CO2 (stereo not given)	-11.6%	-28.5%	-21.4%	-32.2%	2.9%	44.7µM*
C=CCN1CCN(C(=O)CCc2ccccc2)CC1	-4.9%	3.4%	2.1%	-1.1%	33.0%	/
Cc1cn2c(=O)cc(COC(=O)c3cccc(NC(=O)c4ccccc4Cl)c3)nc2s1	/	-18.2%	3.9%	-5.4%	-7.5%	1.9%[59 µM]
S=c1[nH]nc(-c2cc(-c3ccco3)[nH]n2)n1-c1cccc2ccccc12	?	89.1µM*	-15.9%	39.8µM*	?	3.98µM*
CC(O)C#C[Si](C)(C)c1ccccc1 (stereo not given)	/	/	-2.8%	/	/	/
C/C(=N\NC(=O)c1cc(C)nc2ccccc12)c1cccs1	-8.0%	-11.9%	-4.9%	-2.6%	24.9%	-4.5%
COc1ccccc1NS(=O)(=O)c1ccc(C(=O)N2CCN(c3ccccc3)CC2)cc1	-8.0%	-35.1%	12.5%	-28.9%	18.0%	16.1%[12.7 µM]
COC(=O)Cn1cc(/C=C/c2cc[n+](C)cc2)c2ccccc21	38.7%	?	-11.6%	44.7µM*	11.2%	44.7µM*
CCOC(=O)/C=C1\CC(C(=O)OCC)Oc2c(OC)cccc21 (stereo not given)	?	?	79.4µM*	/	21.7%	31.6µM*
Cc1ccccc1N/N=C/c1sc(=O)n(Cc2cccc(C(=O)O)c2)c1Cl	26.7µM*	10µM*	?	44.7µM*	-21.7%	-135.7%[59 µM]
CCc1ccc(NC2CC(=O)N(CCc3ccc(OC)c(OC)c3)C2=O)cc1 (stereo not given)	26.7µM*	?	?	-26.2%	?	50.1µM*
CC[C@@]12C(=O)N(c3cccc(Cl)c3)C(=O)N1[C@H](c1ccc(Br)cc1)[C@@H]1C(=O)N(C(C)(C)C)C(=O)[C@@H]12	-11.1%	79.4µM*	-13.5%	11.0%	9.0%	-9.8%[2.33 µM]
Cc1ccccc1CN1CCC(n2nccc2NC(=O)c2ccc3c(c2)OCO3)CC1	-2.5%	-11.3%	-1.2%	?	36.0%	-10.0%
CCOC(=O)c1ccc(NC(=O)c2cc3c(n(-c4ccc(C)cc4)c2=O)CC(C)(C)CC3=O)cc1	/	-16.6%	12.2%	-1.0%	35.6%	?
COc1ccc(N2Cc3cccc(C(=O)Nc4cccc(F)c4)c3C2=O)cc1	/	20µM*	9.0%	/	-26.3%	-30.6%[59 µM]
Nc1c(N=Nc2ccc(-c3ccc(N=Nc4cc(S(=O)(=O)O)c5ccccc5c4N)cc3)cc2)cc(S(=O)(=O)O)c2ccccc12	/	/	28.2µM*	/	/	3.55µM*
CC(C(=O)Nc1ccccc1C(F)(F)F)N1CCN(C)CC1 (stereo not given)	-9.0%	25.1µM*	-12.6%	79.4µM*	?	3.1%[0.501 µM]
CC(C)(C)n1ncc2c(=O)n(CC(=O)N3CCN(c4ccccc4)CC3)cnc21	1.2%	-21.5%	-2.9%	3.2%	20.2%	-11.5%[59 µM]
COC(=O)Cc1ccc(O)c(N)c1	9.47µM*	10µM*	?	-15.0%	?	?
Cc1cc(=O)n(Cc2ccco2)c(=S)[nH]1	-14.3%	/	/	/	/	/
SMILES	PLK1 PBD block	JMJD2A Tudor	VDR inh	BAZ2B block	HP1b binding inh	G9a block
CCCCNC(=S)N1CCN(C)CC1	-19.6%	11.2µM*	15.6%	39.8µM*	44.7µM*	11.2µM*
CCCCOc1ccc(C(=O)N/C(=C/C=C/c2ccccc2)C(=O)O)cc1	-25.0%	-23.6%	-16.9%	?	20.0%	50.1µM*
Cc1ccc(SCC(CC(C)C)N2CCN(C)CCC2=O)cc1 (stereo not given)	/	-12.4%	-2.2%	/	9.8%	/
COc1ccc(CCN(C)CC(O)c2ccccc2)cc1OC (stereo not given)	-13.9%	2.51µM*	-22.3%	?	?	28.2µM*
O=C(O)c1c[nH]c(=S)n1-c1ccc(F)cc1	-1.4%	?	-11.5%	?	50.5%	28.2µM*
Fc1ccc(-c2ccc(CNCCSc3nnnn3-c3ccccc3)o2)cc1	/	?	7.4%	35.5µM*	-14.9%	12.6µM*
O=C1c2ccccc2C(=O)N1CSc1nnc(Nc2ccccc2F)s1	-20.2%	-15.5%	-4.9%	-14.5%	19.2%	10µM*
O=C(c1cc(-c2ccncc2)nc2ccccc12)N1CCN(Cc2ccccc2)CC1	-6.0%	-29.5%	-8.7%	/	-6.0%	/
O=c1c2c(nc3n1CCCCC3)sc1c(O)c(Br)ccc12	-11.3%	-17.9%	-3.1%	-4.4%	-5.0%	1.78µM*
Nc1nn(-c2ccccc2)nc1C(=O)OCc1c(F)cccc1Cl	/	28.4%	-2.7%	9.8%	68.0%	44.9%[59 µM]
OC(CNCc1ccco1)COc1ccccc1 (stereo not given)	-5.6%	-19.6%	-10.3%	18.0%	32.9%	-11.7%[59 µM]
Cc1nn(CC(C)C)c(Cl)c1C(=O)N(C)CC(=O)Nc1c(Cl)cccc1Cl	-12.5%	-0.7%	-5.3%	-18.7%	14.2%	/
O=C(NC(=S)Nc1ccc(N2CCCC2)cc1)c1ccc(F)cc1	6.1%	?	-13.1%	11.2µM*	-14.8%	?
Cc1sc(NC(=O)c2ccco2)c(C(c2ccc(F)cc2)N2CCN(C)CC2)c1C (stereo not given)	-4.8%	56.2µM*	1.0%	50.1µM*	?	44.7µM*
O=C(CS(=O)(=O)c1ccc(Cl)cc1)N1CCN(c2ccccc2)CC1	-0.9%	/	/	/	/	/
Cc1ccc(NC(=O)CSc2c3c(nc4ccccc24)CCCC3)cc1F	/	-19.0%	-29.4%	/	22.7%	-7.0%[59 µM]
Clc1ccc(SCCCCN2CCOCC2)cc1	1.1%	5.62µM*	-8.8%	31.6µM*	39.8µM*	3.98µM*
